# USP8 inh: blocks human USP8 ubiquitin-rhodamine cleavage | AID 1645853 | 47,000 tested, 4.2% active | purified USP8, Ub-rhodamine cleavage fluorescence, 30 min | inhibition, % at 20 µM | P40818
# USP28 block: inhibitors of human USP28 deubiquitinase | Q96RU2 | purified USP28, Ub-rhodamine cleavage fluorescence, 30 min | inhibition, % at 25 µM | 47,000 tested, 3% active | AID 1645857
# Target sequence (Q96RU2 whole entry, looked up): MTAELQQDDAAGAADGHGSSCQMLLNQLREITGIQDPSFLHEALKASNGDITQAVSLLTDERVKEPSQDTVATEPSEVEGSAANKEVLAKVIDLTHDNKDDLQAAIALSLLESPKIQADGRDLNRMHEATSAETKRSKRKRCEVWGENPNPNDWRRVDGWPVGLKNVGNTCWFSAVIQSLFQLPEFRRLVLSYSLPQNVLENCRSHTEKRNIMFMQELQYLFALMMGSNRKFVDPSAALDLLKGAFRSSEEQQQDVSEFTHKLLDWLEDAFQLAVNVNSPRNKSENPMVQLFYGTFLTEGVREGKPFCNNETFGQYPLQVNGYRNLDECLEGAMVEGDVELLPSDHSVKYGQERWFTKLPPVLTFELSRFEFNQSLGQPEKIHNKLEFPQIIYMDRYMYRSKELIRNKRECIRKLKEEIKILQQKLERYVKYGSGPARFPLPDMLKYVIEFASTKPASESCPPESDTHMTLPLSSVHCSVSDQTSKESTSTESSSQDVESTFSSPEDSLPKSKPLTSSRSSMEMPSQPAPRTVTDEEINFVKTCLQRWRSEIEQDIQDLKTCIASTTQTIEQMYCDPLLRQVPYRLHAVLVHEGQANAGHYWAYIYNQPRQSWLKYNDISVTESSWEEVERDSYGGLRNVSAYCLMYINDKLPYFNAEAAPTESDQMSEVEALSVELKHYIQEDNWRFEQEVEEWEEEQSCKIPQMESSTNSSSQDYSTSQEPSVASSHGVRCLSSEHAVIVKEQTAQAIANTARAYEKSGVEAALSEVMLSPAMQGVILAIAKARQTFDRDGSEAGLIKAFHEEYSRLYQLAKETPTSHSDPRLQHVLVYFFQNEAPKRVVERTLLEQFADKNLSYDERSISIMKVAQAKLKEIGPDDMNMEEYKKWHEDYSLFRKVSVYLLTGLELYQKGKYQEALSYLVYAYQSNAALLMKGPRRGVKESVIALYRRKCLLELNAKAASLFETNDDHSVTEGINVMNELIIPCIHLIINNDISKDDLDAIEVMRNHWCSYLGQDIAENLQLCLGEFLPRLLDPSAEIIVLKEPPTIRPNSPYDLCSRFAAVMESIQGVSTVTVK
# USP30 inh: inhibitors of human USP30 deubiquitinase | Q70CQ3 | purified USP30, Ub-rhodamine cleavage fluorescence | inhibition, % at 25 µM | 47,000 tested, 5.3% active | AID 1645860
# USP17 block: inhibitors of human USP17 deubiquitinase | inhibition, % at 50 µM | AID 1645855 | A8MUK1 | purified USP17, Ub-rhodamine cleavage fluorescence, 3 h | 47,000 tested, 6.5% active
# * marks the source's active call; other numbers are inactive results; · = no result shown. Most compounds without a hit are left out; they make up all but 13% or so of the library. Rule as the data show it: active = inhibition above about 30%; inactive = the rest.
SMILES,USP8 inh,USP28 block,USP30 inh,USP17 block
Cn1cc2c(n1)c(=O)n(Cc1ccc(F)cc1)c(=O)n2CC(=O)NCc1ccco1,-11,-15,-65,-38
CNc1cc(C2CCCN2C(=O)Cc2c(C)noc2C)nc(C)n1 (configuration not stated),17,7,26,6
COc1ccc(Cl)cc1NC(=O)Cn1c(=O)n(CCCCC(=O)NCCc2ccccc2)c(=O)c2ccccc21,42*,1,5,14
O=C(COc1cccc(C(=O)NCc2ccccc2)c1)Nc1ccc(Oc2ccccc2)cc1,10,20,56*,40*
COc1ccccc1OCC(=O)Nc1ccc2c(c1)CN(C(=O)c1ccco1)CC2,5,36*,22,33*
CCOc1ccccc1N(C(=O)c1ccc2c(c1)OCCO2)C(C(=O)NC1CCCCC1)c1ccc(O)cc1 (configuration not stated),-7,-21,-8,6
O=C(c1cc(Cl)nc2ccccc12)N1CCc2ccccc2C1,33*,0,1,10
Cc1cccc(NC(=O)c2ccc3c(c2)N(S(C)(=O)=O)CC3)c1C,-10,11,-12,30
COc1ccc(C(=O)N2CC(C)C(=O)Nc3ccccc32)cc1OC (configuration not stated),-2,0,-11,-3
CC(C)(C)OC(=O)N[C@@H](Cc1ccccc1)C(=O)NCC1CCC(C(=O)O)CC1 (some centres not stated),7,3,7,8
CC(=O)N1Cc2ccccc2CC2(CCN(Cc3ccc(O)cc3)C2)C1 (configuration not stated),6,1,-3,0
O=C(Nc1ccc2nc3n(c(=O)c2c1)CCCC3)Nc1ccc(F)cc1F,0,5,24,5
COc1cc2[nH]c(=O)n(Cc3ccc(C(=O)NCc4ccco4)cc3)c(=O)c2cc1OC,26,0,11,0
O=C(Nc1ccc2c(c1)OCCO2)c1c(-c2ccccc2)nnc2ccccc12,-25,-5,-12,31*
COc1ccccc1CNC(=O)CCc1cn(Cc2ccc(Cl)cc2)c2ccccc12,0,9,0,32*
Cc1cc(=O)n(CC(=O)NCc2ccc(F)cc2F)c(N2CCCC2)n1,6,-3,-10,-3
COc1cc2c(cc1OC)CC(=O)N(Cc1c(F)cccc1Cl)C=C2,37*,22,10,16
COc1cccc(Cn2nc3n(C(C)C)c(=O)c4ccc(C(=O)NC(C)C)cc4n3c2=O)c1,9,10,15,14
N#Cc1c(-c2cccnc2)c2c([nH]c1=O)-c1ccccc1CC2,-23,-95,-497,-119
Cn1c(SCc2c(F)cccc2Cl)nnc1-c1ccc2c(c1)OCCCO2,4,12,33*,7
CCn1cnc2ccc(C(=O)NC3CC3)cc2c1=O,8,62*,1,8
Cc1cccc(NC(=O)C2CC(=O)NC(N3CCN(c4ccccc4)CC3)=N2)c1 (configuration not stated),34*,13,10,11
Cc1ccc(C(=O)C(C)OC(=O)c2cc3ccccc3oc2=O)cc1 (configuration not stated),-1,·,·,47*
O=C(c1ccc2c(c1)CCO2)N1CC=C(c2ccccc2)CC1,-8,3,0,5
Cc1ccccc1OCCCn1c(CN(C)C(=O)c2ccco2)nc2ccccc21,-4,-4,-6,30*
SMILES,USP8 inh,USP28 block,USP30 inh,USP17 block
O=C(COc1ccc2c(c1)CCC2)N1CCCC1c1ccc2c(c1)OCCCO2 (configuration not stated),9,10,20,10
CCCC[C@@H](C)/C=C(C)/C=C(\C)C(=O)NC1=C[C@](O)(/C=C/C=C/C=C/C(=O)NC2=C(O)CCC2=O)[C@@H]2O[C@@H]2C1=O,-2,73*,2,73*
COCCNC(=O)C1c2ccccc2C(=O)N(Cc2ccccc2)C12CCCC2 (configuration not stated),10,12,32*,-1
O=C(COc1ccc(N2CC(C(=O)NCc3ccccc3)CC2=O)cc1)Nc1ccc(F)cc1 (configuration not stated),64*,23,58*,60*
Cc1ccc(NC(=O)CC2C(=O)Nc3nc(-c4ccccc4)nn32)cc1 (configuration not stated),3,11,21,45*
CN(C)C(=O)CNC(=O)c1ccc2onc(-c3coc(-c4ccccc4)n3)c2c1,14,16,29,42*
CC(OC(=O)c1ccc(Cl)cc1)C(=O)NCC1CCCCC1 (configuration not stated),14,15,31*,26
Cn1nc(-c2ccccc2)c(CO)c1Sc1ccccc1Cl,-2,8,6,49*
CC(C)(C)c1ccc(C(=O)Nc2ccc(Oc3cccnc3)nc2)cc1,4,53*,13,0
O=C(CCC1=NS(=O)(=O)c2ccccc2N1)NCCc1ccc(Cl)cc1,-16,-1,1,-4
Cc1cc(C)n(-c2cccc(C(=O)Nc3ccc4c(c3)CCN4S(C)(=O)=O)c2)n1,8,80*,-10,8
